Laboratory results reported in PubChem BioAssay AID1233 (SRMLSC, 2008).
Entries with a potency or affinity are not part of this list. Activity calls are given as the source filed them.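 Rule for the calls: active = a dose-response curve fit returns a half-maximal inhibitory concentration, extrapolated values included; inactive = the fit returns no such concentration.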

Molecular target: HMG-CoA reductase [Enterococcus faecalis] (UniProt Q9FD70)
Test: class II HMG-CoA reductase inhibition potency – biochemical, Enterococcus faecalis, confirmation (AID 1233)
Details: purified E. faecalis HMGR, NADPH absorbance 340 nm kinetics; series mostly up to 100 µM

outcome, inactive:
O=C(CN1CCC2(CC1)OCCO2)c1ccc2cc[nH]c2c1
O=C(CN1CCN(Cc2ccc(F)cc2Cl)C1=O)NCCc1ccc(Cl)cc1
Cc1ccc(C(=O)c2c(NC(=O)c3ccccc3)sc(C)c2C)cc1
COc1ccc(N2C(=O)CS/C2=C\[N+](=O)[O-])cc1
O=C(NN1S(=O)(=O)c2ccccc2S1(=O)=O)c1ccc(Br)cc1
COn1c(SCc2ccc(C)cc2C)nc2ccccc2c1=O
CCCCC(=O)Nc1cc(OCC)c(NC(=S)NC)cc1OCC
O=C1c2ccccc2C(=O)N1CCC(O)C[N+](=O)[O-] (stereo not drawn)
CC1CN(Cc2cnc(Cl)s2)CC(C)O1 (stereo not drawn)
O=C(CSc1nc2ccccc2n1CCc1ccccc1)N1CCOCC1
O=C(COC(=O)/C=C/c1ccco1)Nc1ccc(F)cc1Cl
Cc1ccsc1C(=O)C1CCCN(Cc2cc(F)ccc2-n2cccn2)C1 (stereo not drawn)
COc1ccccc1/C=C/C(=O)OCC(=O)Nc1c(F)cccc1F
O=C(Nc1cccnc1)c1ccc(COc2ccccc2Cl)o1
Cc1nc(SCC(=O)N2CC(=O)Nc3ccccc32)c2c(C)c(C)sc2n1
CCc1c(C#N)c(N)nc(SCC(=O)OCc2ccccc2)c1C#N
Cc1[nH]nc2c1C(c1ccsc1)C1=C(CC(C)(C)CC1=O)N2 (stereo not drawn)
C=CCn1c(Oc2ccccc2)nc2c1c(=O)n(C)c(=O)n2C
COc1cc(C#N)ccc1OCC(=O)c1ccc2c(c1)OCCO2
CN(C)CCNC(=O)c1ccc(COc2ccc(Cl)cc2Cl)cc1
Cc1ccc(-c2cc(C(=O)NCc3ccc4c(c3)OCO4)[nH]n2)c(O)c1C
Cc1ccc(C(=O)O)cc1S(=O)(=O)N1CCC(C(=O)O)CC1
CCOC(=O)c1cc2c(ccn2C)n1CC(=O)N1CCN(c2cccc(C(F)(F)F)c2)CC1
Cc1ccccc1-c1oc(C)c(C)[n+]1[O-]
CCc1c(C)sc(NC(=O)C2CC2c2ccccc2)c1C(N)=O (stereo not drawn)
CCOc1ccc(C2C(C#N)=C(N)Oc3cc(C)oc(=O)c32)cc1 (stereo not drawn)
NC1=NC(=O)S/C1=C\c1ccc(F)cc1
O=C(CCS(=O)(=O)c1cccc2nonc12)Nc1cccc2c1CCCC2
COc1ccc(S(=O)(=O)N2CC=C(C(=O)Nc3ccc(NC(C)=O)cc3)CC2)cc1
COc1cc(SC)ccc1C(=O)NCc1ccc(C)cc1
CCOC(=O)c1ccc(N(C(=O)c2cnccn2)C(C(=O)NC2CCCCC2)c2cn(C)nc2C)cc1 (stereo not drawn)
Cc1cc2cccc(C)c2nc1SCC(=O)NNC(=O)c1ccco1
Cc1cccc(/C=N/NC(=O)c2cc(-c3cccnc3)nc3c2c(C)nn3-c2ccccc2)c1
O=C(Cc1ccc2c(c1)CCCC2)Nc1ccccc1Cl
O=C(COC(=O)c1ccncc1)Nc1ccccc1
COc1ccc(N2CC(C)(C)C2=O)cc1
CN(C)c1ccc(P(=O)(OCc2ccccc2)C(O)c2ccncc2)cc1 (stereo not drawn)
O=C(COCc1nc2ccccc2c(=O)[nH]1)NCC1CCCCC1
